# High-throughput results (PubChem BioAssay)
# Hits are enriched below; roughly 1.6% of the tested compounds scored in any of these assays.
# eIF4H FP inh: inhibitors of RNA binding by human eIF4H; Q15056; eIF4H fluorescence polarization binding assay; inhibition, % at 35 µM; 290,000 compounds, 0.94% hits;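 also: calls also rest on retests at 20 µM and on dose response follow-up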
# PERK inhibitor: inhibitors of human PERK kinase; Q9NZJ5; CHO PERK-DD fusion, SEAP luminescence translation reporter; inhibition, % at 5.6 µM; 220,000 compounds, 0.17% hits;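 active = inhibition above the mean inhibition of all tested compounds plus 3 SD, set separately per screening campaign, cut at about 2.9% in these data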;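 also: PERK kinase domain activated by AP20187 dimerizer at 100 nM; 0% = DMSO with dimerizer and 100% = rapamycin at 8.4 µM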
# MLLE-PAM2 inh: blocks PAM2 peptide binding to the PABP1 MLLE domain; P11940; GST-MLLE / FITC-PAM2 fluorescence polarization; inhibition, % at 20 µM; 360,000 compounds, 0.36% hits; in the data active = inhibition above about 35%, passing the limit was not always enough;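 also: plate controls were DMSO wells with GST-MLLE for no effect and wells lacking GST-MLLE protein for full effect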
# PABP FP inh: blocks human PABP binding to poly(A) RNA; 290,000 compounds, 1% hits; fluorescence polarization; P11940; inhibition, % at 35 µM; AID 2014;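 also: calls also rest on retests at 20 µM and on dose response follow-up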
# eIF4E-4G inh: blocks eIF4E binding to eIF4G. P63073+Q04637. AID 782. TR-FRET eIF4E-eIF4GI(517-606) binding, 2 h. inhibition, % at 21.7 µM. 220,000 compounds, 0.37% hits;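 active = inhibition above about 30%, limit read from the data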;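 also: 0% = full FRET control wells and 100% = background wells lacking eIF4GI fragment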
# Active calls of the source: *; ? = inconclusive; / = no result shown; + = active, no number. Unless noted, no rule for the calls is given here.
SMILES,eIF4H FP inh,PERK inhibitor,MLLE-PAM2 inh,PABP FP inh,eIF4E-4G inh
COc1ccc(N2CCN(Cc3cc(OC)c(O)c([N+](=O)[O-])c3)CC2)cc1,-4,0,4,-14,5
CCCCc1c(O)nc(SCC(=O)O)[nH]c1=O,-6,2,-4,1,-1
CN1CCN(c2nc3nonc3nc2N2CCN(C)CC2)CC1,80*,2,25,100*,5
Cc1ccccc1CSCC(=O)NC(=O)NCc1ccco1,55*,0,12,45*,0
CC(C)Cn1c(N)c(C(=O)COC(=O)c2cc(F)cc(F)c2)c(=O)n(C)c1=O,9,0,-11,8,-3
Cn1cc(CCC(=O)N2CCCC(Nc3ccc(F)cc3)C2)cn1 (stereo unspecified),-4,/,7,-3,/
NC(=O)CSc1nnnn1-c1cccc(Cl)c1,-1,1,3,7,0
Cc1sc(/N=C/c2c(O)ccc3ccccc23)c(C#N)c1C,5,0,/,8,-12
COc1cc(OC)cc(C(=O)N[C@H](C(=O)NCc2ccccc2)C(C)C)c1,-4,/,1,-7,/
Cc1ccc(C(C)C)c(OCC(=O)NNC(=O)C2CSC3(C)CCC(=O)N23)c1 (stereo unspecified),/,/,-21,/,/
S=c1[nH]nc(C2COc3ccccc3O2)o1 (stereo unspecified),-8,3.0*,-84,22,0
CCOc1ccc(Oc2nc(NCC(C)C)nc(OC)n2)nn1,5,0,-1,-4,-1
Clc1ccc(-c2cn3cccnc3n2)cc1Cl,71*,-1,-25,78*,5
c1cc(-n2nnc3cnccc32)ccn1,8,1,-8,3,-15
N#C/C(=C(/O)COC(=O)CCc1ccc(S(=O)(=O)N2CCOCC2)cc1)c1nc2ccccc2[nH]1,81,0,-12,41*,-20
Cc1cc(C)nc(SCc2ccc(C(=O)N/N=C/c3cccc(O)c3O)cc2)n1,97*,1,7,+,21
COc1ccc(C2C=C(c3ccc(C)cc3)Nc3ncnn32)cc1 (stereo unspecified),1,0,41*,13,/
Cc1ccc2c(C)c(C(=O)NCC3CCOCC3)oc2c1C,/,/,-2,/,/
CC1(C)Nc2cccc3cccc(c23)N1,/,/,19,/,/
O=C(Cc1cccs1)N/N=C/C=C\c1ccco1,103*,0,-6,0.5*,0
CCc1nnc(NC(=O)Cc2ccc(OCc3c(C)noc3C)cc2)s1,7,0,9,1,65*
NC(=O)NC(=O)CC1S/C(=N/N=C2\CSC(=O)N2)NC1=O (stereo unspecified),12,0,43*,-5,-15
Cc1ccc(/C=C/C(=O)c2ccccc(=O)c2O)cc1C,66*,-1,-10,+,21
O/N=C1/CCc2cccc3cccc1c23,62*,0,19,82*,1
CCOC(=O)c1sc(=S)n(-c2ccccc2Cl)c1SC,-1,1,39*,5,4
SMILES,eIF4H FP inh,PERK inhibitor,MLLE-PAM2 inh,PABP FP inh,eIF4E-4G inh
CCOC(=O)c1c(C)[nH]c(C(=O)C(C)OC(=O)c2cccc(OCc3c(C)noc3C)c2)c1C (stereo unspecified),-7,-1,-6,-7,0
CCOc1ccc(S(=O)(=O)N2CCN(c3ccc(C)cc3C)CC2)cc1,0,1,7,-6,5
CCC(=O)Nc1sc2c(c1C(N)=O)CCC2,-6,1,4,2,-16
O=C(O)C1OC(Oc2c(-c3ccc(O)c(O)c3)oc3cc(O)cc(O)c3c2=O)C(O)C(O)C1O (stereo unspecified),76*,1,/,14*,7
C=C(C)Cn1c(=O)c2c(nc3n2CCN3c2cccc(Cl)c2C)n(C)c1=O,-3,/,-3,7,/
O=C(O)CCCNc1cc(N2CCN(C(=O)c3ccco3)CC2)c2noc3c2c1C(=O)c1ccccc1-3,?,/,-53,?,/
CC(CS(=O)(=O)c1ccc2c(c1)NC(=O)CS2)C(=O)N1CCN(c2cccc(Cl)c2)CC1 (stereo unspecified),74*,/,-28,34*,/
CCOCCOc1cccc(C(=O)NC(c2ccccc2)c2ccccc2)c1,6,/,6,2,/
Cc1ccc(Cl)cc1N1CCN(C(=O)CN(c2ccccc2)S(=O)(=O)N(C)C)CC1,62*,-2,7,-9,13
COc1ccccc1NS(=O)(=O)c1cc([N+](=O)[O-])ccc1N/N=C/c1sc(N2CCOCC2)nc1-c1ccccc1,71*,1,-157,+,-5
CC(C)(CS(=O)(=O)[O-])NC(=O)CC[N+](C)(C)CCO,88*,2,1,51*,-16
